The values below come from PubChem BioAssay.

Values joined by “and” are separate entries in the source; they are usually repeats but may differ in a detail not shown here. Identical values can stand only once. Active and inactive are the calls of the source.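 The calls were made as follows, unless noted: active = compounds lowering colon cancer cell viability after pretreatment blocking the GSK3B kinase; inactive = the rest.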

Experiment [1] in a line: P. berghei load reduction in hepatocytes – cell-based, HepG2, luciferase luminescence, HepG2 viability, primary screen (AID 624349; in the data active = parasite load remaining mostly below about 12%, no sharp cut-off; inactive = mostly above about 10%;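 also: 100% = mean of DMSO negative control wells on the same plate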). The note with it: P. berghei liver stage in HepG2, luciferase luminescence, concentration not given here; parasite load remaining: stronger effect = lower value; viability: measured here: HepG2 viability without parasites.
Experiment [2] is described as follows: Wnt pathway potentiators raising nuclear beta-catenin – imaging, WNT3A-conditioned medium, mouse C2C12, NPC library, primary screen (AID 1117326; in the data active = nuclear beta-catenin stimulation mostly above about 4.2%, no sharp cut-off; inactive = mostly below about 10%). The note with it: stronger effect = higher value.
A short description of experiment [3]: stimulators of insulin release from INS-1E, primary screen, cell-based, 5 mM glucose, NPC library (AID 1117329;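 active = compound raises insulin release from rat beta cells at 5 mM glucose, no numeric limit stated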). The note with it: rat INS-1E insulin secretion, at 10 µM, stronger effect = higher value.
Experiment [4] in a line: growth inhibition of GSK3B-pretreated HCT116 cells – cell-based, CellTiter-Glo, 0.2 to 20 µM (AID 1117336). The note with it: HCT116 viability after GSK3B inhibitor, at 20 µM, stronger effect = higher value. (In ATP-based viability assays light output follows the ATP content of the culture.)
Experiment [5] is described as follows: inhibition of endothelial tube formation, primary screen, imaging, VEGF stimulated, CD31 staining, tube area, NPC library (AID 1117340;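 active = compound that reduces growth-factor-driven endothelial tube area in a mixed cell culture, no cutoff stated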). The note with it: VEGF-stimulated ADSC/ECFC co-culture, at 10 µM, stronger effect = higher value.
Experiment [6] is described as follows: GLP1 release stimulators, primary, NCI-H716, NPC library (AID 1117341;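 active = compound raises GLP1 secretion from the human gut endocrine cells, with no numeric limit stated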). The following applies: NCI-H716 cells, at 10 µM, stronger effect = higher value.
Experiment [7] in a line: HCT116 colon cancer cell growth inhibition, primary screen, CellTiter-Glo luminescence, NPC library (AID 1117342;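 active = compounds that lower survival of HCT116 colon cancer cells in the luminescence readout, no numeric limit stated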). The following applies: at 20 µM (top of the series).
Experiment [8] is described as follows: reduced SW480 viability measured with CellTiter-Glo, NPC library, primary (AID 1117343;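 active = compounds that lower viability of the colon cancer cells in the luminescence readout, with no numeric limit stated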). The note with it: CellTiter-Glo luminescence; at 20 µM (top of the series) unless noted.
Experiment [9] can be described thus: NPC library primary testing for decreased DLD-1 cell viability via CellTiter-Glo (AID 1117346;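 active = compounds that lower survival of DLD-1 colon cancer cells in the luminescence readout, no cutoff given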). The following applies: DLD-1 viability, CellTiter-Glo luminescence; at 20 µM (top of the series).
Experiment [10] is described as follows: EMT-state selective cytotoxicity in co-culture – imaging, PC-3E GFP, TEM4-18 mCherry, primary screen (AID 1345086;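 active = compounds killing one labelled cell type while sparing the other, by normalised counts and ratio limits, not self-fluorescent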;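 as to all read-outs here: cells exposed to compound for 72 h before imaging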;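 as to red/green cell ratio (normalised): normalised mesenchymal count divided by normalised epithelial count so high means epithelial killing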). The note with it: PC-3E GFP / TEM4-18 mCherry co-culture, imaging cell counts, at 1 µM; for red/green cell ratio (normalised): actives lie on both sides, counts scaled to control wells, 1 = unselective.
Experiment [11] can be described thus: viability loss with induced miR-34 in A549 – imaging, A549 dox-inducible miR-34, nuclei and caspase counts, primary screen (AID 1347080;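 active = compounds whose cell count with miR-34 switched on is under 0.7 times the count with it off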). The note with it: A549 miR-34 inducible, Hoechst nuclei count, 48 h.
For experiment [12], the target named is NAD(+) hydrolase SARM1 (Homo sapiens) (UniProt Q6SZW1). Nature of the experiment: blocking NAD cleavage by SARM1 SAM-TIR – cell lysate, NAD-Glo luminescence (AID 1508614;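 active = compound whose remaining NAD level is above about 45 nM, limit read from the data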;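 also: higher remaining NAD means stronger inhibition of SARM1 NADase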). The note with it: SAM-TIR HEK293T lysate NADase, at 1 µM, stronger effect = higher value.
The mark [13] stands for this setting: measured here: epithelial PC-3E GFP cell survival.
Where [14] appears, read: measured here: mesenchymal TEM4-18 mCherry cell survival.
Setting [15] is: stronger effect = lower value, cell number ratio, induced over uninduced.
The mark [16] stands for this setting: measured here: relative caspase fold change +Dox/-Dox.
[17] abbreviates: measured here: total cells with miR-34 induction, stronger effect = lower value.
Setting [18] is: measured here: total cells without miR-34 induction.

Sequence of NAD(+) hydrolase SARM1 (Homo sapiens) (Q6SZW1 whole entry, looked up): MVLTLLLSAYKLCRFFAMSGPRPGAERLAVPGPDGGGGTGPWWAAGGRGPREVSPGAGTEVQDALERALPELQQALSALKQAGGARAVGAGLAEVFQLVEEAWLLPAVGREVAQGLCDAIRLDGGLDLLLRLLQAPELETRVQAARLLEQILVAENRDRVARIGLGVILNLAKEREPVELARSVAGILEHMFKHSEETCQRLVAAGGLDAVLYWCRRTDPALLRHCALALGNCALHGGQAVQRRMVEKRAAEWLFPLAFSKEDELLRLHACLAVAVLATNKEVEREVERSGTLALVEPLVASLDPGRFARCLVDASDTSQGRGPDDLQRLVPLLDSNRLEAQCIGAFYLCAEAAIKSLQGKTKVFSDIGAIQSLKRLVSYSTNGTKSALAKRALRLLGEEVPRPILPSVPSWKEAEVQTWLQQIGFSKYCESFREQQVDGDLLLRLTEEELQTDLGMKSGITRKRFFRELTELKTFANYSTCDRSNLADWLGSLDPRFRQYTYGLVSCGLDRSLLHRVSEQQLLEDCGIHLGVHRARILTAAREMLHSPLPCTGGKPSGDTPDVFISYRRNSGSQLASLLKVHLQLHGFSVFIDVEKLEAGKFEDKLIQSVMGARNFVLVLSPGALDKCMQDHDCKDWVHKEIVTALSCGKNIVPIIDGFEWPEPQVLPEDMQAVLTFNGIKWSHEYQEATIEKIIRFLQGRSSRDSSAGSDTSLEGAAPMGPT

In general, viability refers to a read-out of living cells in per cent, often relative to untreated cells. Take `CC[C@@H](CO)NCCN[C@@H](CC)CO`: the parasite load remaining in experiment [1] was 80.8% (inactive) and 73.3% (inactive). The viability in [1] is 73% and 99%. In addition, the nuclear beta-catenin stimulation was 0.5% (inactive) in experiment [2] (at 10 µM) and 4.7% in [2] (stimulation, at 2 µM). The insulin secretion stimulation in experiment [3] is 2.6% (inactive). For the same compound, the viability decrease in experiment [4] is -8% (inactive). In addition, the tube area decrease in experiment [5] is 14.4% (inactive). Besides, the GLP1 secretion stimulation in experiment [6] is -1.2% (inactive). Further, the inhibition of viability in experiment [7] was -4.17% (inactive). The viability decrease (inhibition) in experiment [8] was 11.7% (inactive); in experiment [9] it was -13% (inactive). Further, in experiment [10], the red/green cell ratio (normalised) was 0.98 (inactive). Also, the normalised cell number in experiment [10] (setting [13]) came to 0.99; in [10] (setting [14]), 0.97. Further, the fold change in experiment [11] (setting [15]) was 0.901 (inactive); in experiment [11] (setting [16]) it was 1.1. Further, the cell count in [11] (setting [17]) is 11300; in [11] (setting [18]) it was 12600. In experiment [12], the remaining NAD is 10 nM (inactive).

Turning to `NC(=O)C1(N2CCCCC2)CCN(CCCC(=O)c2ccc(F)cc2)CC1`, the nuclear beta-catenin stimulation was -0.9% (inactive) in experiment [2] (at 10 µM) and -2% in [2] (stimulation, at 2 µM). The insulin secretion stimulation in experiment [3] is -0.5% (inactive). The viability decrease in experiment [4] was -17.7% (inactive). The tube area decrease in experiment [5] was 11.1% (inactive). In experiment [6], the GLP1 secretion stimulation was 2.8% (inactive). In addition, the inhibition of viability in experiment [7] was 15.3% (inactive). Also, the values for the viability decrease (inhibition) in experiment [8] and in experiment [9] were 12.8% (inactive) and -5.9% (inactive), respectively. In addition, the red/green cell ratio (normalised) in experiment [10] is 0.88 (inactive). Further, the normalised cell number in [10] (setting [13]) came out at 1.16; in [10] (setting [14]), 1.02. In addition, the fold change in experiment [11] (setting [15]) was 0.938 (inactive); in experiment [11] (setting [16]), 0.733. Also, the results for the cell count in [11] (setting [17]) and in experiment [11] (setting [18]) were 8980 and 9580, respectively. In addition, the remaining NAD in [12] was 10 nM (inactive).

Turning to `O=C(O)CN(CC(=O)O)Cc1cc2c(-c3ccccc3C(=O)O)c3cc(CN(CC(=O)O)CC(=O)O)c(=O)cc-3oc2cc1O`, the parasite load remaining in [1] was 107% (inactive). For the same compound, the viability in experiment [1] was 73.2%. Also, the nuclear beta-catenin stimulation in experiment [2] (at 10 µM) is -1.1% (inactive); in [2] (stimulation, at 2 µM), -0.6%. For the same compound, in experiment [3], the insulin secretion stimulation was -0.4% (inactive). Moreover, the viability decrease in [4] was 38.8% (inactive). Moreover, the tube area decrease in experiment [5] was 19.9% (inactive). Besides, in [6], the GLP1 secretion stimulation was 0.8% (inactive). Besides, the inhibition of viability in experiment [7] is 22.3% (inactive). Also, the viability decrease (inhibition) in [8] was 25.8% (inactive); in experiment [9], 14.8% (inactive). Besides, the red/green cell ratio (normalised) in experiment [10] is 0.97 (inactive). In addition, the normalised cell number was 1.53 in [10] (setting [13]) and 1.49 in experiment [10] (setting [14]).

Consider `COc1cc(C(=O)NCCCCCC(=O)O)cc(OC)c1OC`, for which, in [1], the parasite load remaining is 48.5% (inactive). In addition, in experiment [1], the viability came to 104%. Moreover, the nuclear beta-catenin stimulation in experiment [2] (at 10 µM) is -0.1% (inactive); in [2] (stimulation, at 2 µM), -2.6%. The insulin secretion stimulation in experiment [3] is 0.5% (inactive). The viability decrease in experiment [4] is 5.7% (inactive). For the same compound, the tube area decrease in experiment [5] is 12.7% (inactive). In experiment [6], the GLP1 secretion stimulation is -0.6% (inactive). In addition, in experiment [7], the inhibition of viability was 6.2% (inactive). Also, the viability decrease (inhibition) in [8] is -6.6% (inactive); in [9], -0.7% (inactive). In experiment [10], the red/green cell ratio (normalised) is 0.91 (inactive). Further, the normalised cell number in [10] (setting [13]) is 0.95; in experiment [10] (setting [14]) it was 0.86. The fold change in experiment [11] (setting [15]) was 0.815 (inactive); in experiment [11] (setting [16]), 7.04. For the same compound, the cell count in experiment [11] (setting [17]) was determined as 11100; in [11] (setting [18]) it was 13600. The remaining NAD in [12] was 10 nM (inactive).

For the compound `CC1(C)[C@@H]2CC[C@@]1(C)C(=O)C2`, the nuclear beta-catenin stimulation was 0.2% (inactive) in experiment [2] (at 10 µM) and 0.6% in [2] (stimulation, at 2 µM). The insulin secretion stimulation in experiment [3] was 2.4% (inactive). The viability decrease in experiment [4] is 2.6% (inactive). For the same compound, in experiment [5], the tube area decrease was -4.3% (inactive). In experiment [6], the GLP1 secretion stimulation was -0.1% (inactive). Moreover, the inhibition of viability in experiment [7] was 10.9% (inactive). For the same compound, the viability decrease (inhibition) was 2.9% (inactive) in [8] and 15.5% (inactive) in [9]. The red/green cell ratio (normalised) in [10] was 0.84 (inactive). The normalised cell number in experiment [10] (setting [13]) came to 1.25; in experiment [10] (setting [14]) it was 1.05. Further, in experiment [12], the remaining NAD was 10 nM (inactive).

As for `NCCNCCNCCN`, the parasite load remaining in experiment [1] was 41.3% (inactive). Moreover, in experiment [1], the viability came out at 163%. For the same compound, the nuclear beta-catenin stimulation in [2] (at 10 µM) was 0.6% (inactive); in experiment [2] (stimulation, at 2 µM), 0.7%. Also, the insulin secretion stimulation in experiment [3] was 0.4% (inactive). In addition, the viability decrease in experiment [4] is 0.25% (inactive). The tube area decrease in [5] is -7.4% (inactive). Further, the GLP1 secretion stimulation in experiment [6] is -0.1% (inactive). The inhibition of viability in [7] was 4.7% (inactive). For the same compound, the viability decrease (inhibition) was -40.9% (inactive) in experiment [8] and 3.2% (inactive) in experiment [9]. The red/green cell ratio (normalised) in experiment [10] was 0.86 (inactive). In addition, the normalised cell number was 1.02 in experiment [10] (setting [13]) and 0.88 in experiment [10] (setting [14]). In addition, the fold change is 0.908 (inactive) in experiment [11] (setting [15]) and 4.46 in experiment [11] (setting [16]). Also, the cell count is 11700 in [11] (setting [17]) and 12900 in experiment [11] (setting [18]). In experiment [12], the remaining NAD was 10 nM (inactive).
